SMILES strings stand for the structures. Hit rate of the full screen: of about 69,000 compounds, about 8,600 (12%) showed an effect of 50% or more. The sample as a whole holds a higher share of strong results than the screen did.

For the experiment, the system named is Plasmodium berghei. The experiment can be described thus: Screen against P. berghei liver stage (PbLuc), transformed with Luciferase, at 10uM. Particulars: tested at 10 uM. It counts as functional, HepG2.
Regarding `CCc1nc(C2CCCN(C(=O)c3ccccc3Cl)C2)no1` (centres undefined), the INHIBITION is 42%.

For the compound `CN1CCCN(c2cnn(Cc3ccncc3)c(=O)c2)CC1`, the INHIBITION was determined as 54.8%. As for `CC(C)C(=O)NCC(=O)NCC1CCN(c2cnn(C)c(=O)c2)CC1`, the INHIBITION is reported as 26.1%. The result for `Cn1nc(C(=O)NCc2ccc(OC3CCCCC3)nc2)ccc1=O` reads 47.7%; that for `CN(Cc1cccc(Cl)c1)S(=O)(=O)N1CCOCC1`, -14.2%; that for `CC(=O)N1[C@H](CN(C)C)C[C@@H]2CN(C(=O)c3ccno3)CC[C@@H]21`, 17.4%. The result for `O=C(c1c(F)cccc1F)N1CCOCC1` reads 30.45%; that for `NC(=O)c1ccc(C(=O)N2CCCC(n3ccnc3)C2)s1` (centres undefined), 23.4%; that for `O=C([C@H]1CC[C@@H]2[C@@H](CCN2Cc2nccs2)O1)N1CCCCO1`, 19.5%. With `O=C(O)c1c(-c2cccnc2)ncc2c1CCN(CC1CCOC1)C2` (centres undefined), the INHIBITION is recorded as -21.1%.

For the compound `Cc1cc(Br)ccc1C(=O)N(C)CCNS(C)(=O)=O`, the INHIBITION was 35.9%.

Take `O=C(C1CCCO1)N1CCC(n2cc(-c3ccc(F)cc3)nn2)CC1` (centres undefined): the INHIBITION is -10.9%. Take `CO[C@@H]1CC[C@H]2[C@H]1OCCN2CC1CC1`: the INHIBITION amounted to 23.6%. For `Cc1ccc(CN2CCNC(C(=O)NC3CC3)C2)cc1C` (centres undefined), the INHIBITION is given as -2.25%. `CSc1nccc(N2CCCC(c3nccn3C(C)C)C2)n1` (centres undefined): the INHIBITION is 27.6%. Next, `CCCN1CCC(CC(=O)NCc2cc(C)nn2C)CC1`: 22.3%; `Fc1ccc(CNCCn2cccn2)cc1F`: 26.9%; `O=C(CO)N1CCC2(CC1)CC(=O)N(Cc1cc(F)cc(F)c1)C2`: 8.99%. As to `COc1ccc(-c2cc3nc(CCNC(=O)CN(C)C)nn3cn2)cc1`, the INHIBITION is listed as 19.4%. Take `Cc1ccc(CN2CCN(Cc3nccn3C)[C@H]3CS(=O)(=O)C[C@H]32)o1`: the INHIBITION was 24.9%. On to `Cc1ncc2c(n1)CN(CCOCC(F)(F)F)CC2`, for which the INHIBITION was 26.6%. `Cc1nc(CN2C[C@H]3C[C@H](C(=O)NCC4CC4)N(C)[C@H]3C2)cs1`: the INHIBITION stood at 19.8%. The result for `OCc1cn(Cc2cccc(F)c2)nn1` reads 28.5%. As to `Cc1ccccc1CC(=O)N1C[C@@H]2COC[C@]2(CN(C)C)C1`, the INHIBITION is given as 20.5%.

For `CSc1ccc(-c2noc(CN(CC(C)C)CC(C)C)n2)cc1`, the INHIBITION is 65.8%. The result for `CCN1C(=O)CCC12CCCN(CCc1ccccc1)C2` (centres undefined) reads 0.112%; that for `CS(=O)(=O)NCc1cn2c(n1)CN(Cc1cccnc1)CC2`, -12.2%; that for `Cc1nc(NCc2nncn2C2CC2)c2c(CC(C)C)csc2n1`, 45.4%. Turning to `CN1CCCCC1(C)C(=O)N1CCC(c2ccccn2)CC1` (centres undefined), the INHIBITION is 19.825%. In the case of `O=C(NC[C@H]1OC[C@@H](NC2CCC(F)(F)CC2)[C@@H]1O)c1ccccc1`, the INHIBITION was found to be 59.3%.

On to `CCN(C)C[C@H]1CC[C@@H](Cc2ccc3c(cnn3C)c2)O1`, for which the INHIBITION stood at 58.2%. With `CCn1c(CN2CCN(CCO)CC2)nc2c(F)cccc21`, the INHIBITION was 24.95%. The result for `CC(=O)N1CCC(NC(=O)c2cc(S(N)(=O)=O)ccc2C)CC1` reads -21.3%; that for `Cn1cnnc1S(=O)(=O)C1CCN(C(=O)c2cccs2)CC1`, 41.8%.

Consider `O=C(c1cccs1)N1CC[C@@H]2[C@H]1CCC(=O)N2c1ccccc1`, for which the INHIBITION stood at 40.3%.

As for `CCC(Nc1cccc(Oc2ccc(C#N)cc2)c1)C(N)=O` (centres undefined), the INHIBITION is on record as 29.6%. In the case of `COCC(=O)NC1CC2(CCN(CC3CC3)CC2)Oc2ccccc21` (centres undefined), the INHIBITION is recorded as -2.35%. Regarding `Cc1nn(C)c(N(C)C)c1CNC1CCc2c(Cl)cccc21` (centres undefined), the INHIBITION is listed as 19.915%. For the compound `Cc1noc(C)c1S(=O)(=O)NCC(O)c1ccc2c(c1)CCO2` (centres undefined), the INHIBITION is reported as 42.3%. On to `Cc1cc(N(C)Cc2ncc(-c3ccccc3C(=O)O)s2)ncn1`, for which the INHIBITION is 5.6045%. As for `COCCN1CC[C@@H]2OC[C@H](C(=O)NCc3cccs3)C[C@@H]2C1`, the INHIBITION is listed as 41.5%. Next, `O=C(O)CCc1ccc(S(=O)(=O)Nc2cnn(CC(F)(F)F)c2)cc1`: 28.1%. In the case of `CC(C)CNC(=O)[C@H]1CCS(=O)(=O)[C@@H]2CN(Cc3cccc(Cl)c3)C[C@H]12`, the INHIBITION turned out to be 36.8%. With `Cc1nnc(-c2cccc(N3CCC(NC(C)CC(C)C)CC3)c2)s1` (centres undefined), the INHIBITION turned out to be 62.4%.

As to `CN(C)c1ccc(C(=O)N2CCN(Cc3cscn3)CC2)cn1`, the INHIBITION turned out to be -0.219%. For `CCS(=O)(=O)NC(CCSC)C(=O)Nc1ccc(F)cc1` (centres undefined), the INHIBITION was 38%. On to `CCOC1CCCN(C(=O)CCOc2ccc(C)cc2OC)C1` (centres undefined), for which the INHIBITION was 8.59%. The result for `COCCNC(=O)[C@H]1CN(Cc2csc(C)n2)C[C@H]2OCC[C@@H]12` reads 24.9%; that for `Cc1nc(CN2CCC3(CCN(Cc4cnn(C)c4)C3)C2=O)cs1` (centres undefined), 25.3%. Next, `CN1CCN(Cc2cn3c(n2)CN(Cc2ccncc2)CC3)CC1`: 82.9%. `CCOC[C@@H]1CCC[C@@]12CN(Cc1nccs1)CCO2`: the INHIBITION is 35.8%.

In the case of `c1coc(CN2CCc3onc(Cn4cccc4)c3C2)c1`, the INHIBITION was 20.1%. Next, `Cc1ccoc1C(=O)N1Cc2c(Cn3ccnc3)nn(C)c2C1`: 39.2%.

Regarding `Nc1nc2cn(C3CCCC3)c(=O)c-2c[nH]1`, the INHIBITION stood at 51.8%. With `CNc1nc2cn(CCc3ccc(F)cc3)c(=O)c-2c[nH]1`, the INHIBITION is 45.8%. With `CC(Cn1cccn1)NCc1nc(-c2ccccc2Cl)no1` (centres undefined), the INHIBITION is reported as 25.1%. Turning to `CC(=O)N1CCc2c(nc(N(C)C)nc2NC(C)Cc2cccs2)C1` (centres undefined), the INHIBITION worked out at 78.6%. The result for `Nc1ncnc2c1ncn2[C@H]1CCN(Cc2ccsc2)CC[C@@H]1O` reads 17.4%; that for `O=C(Nc1cccc(CN2CCOC2=O)c1)N1CCOCC1`, 5.14%. Turning to `O=C(C1CC1)N1Cc2[nH]nc(COCc3cccnc3)c2C1`, the INHIBITION is 11.6%. Turning to `O=C(c1cccs1)N1CCC(n2nc(-c3ccco3)ccc2=O)CC1`, the INHIBITION turned out to be 50.6%. For `O=C(Nc1cn[nH]c1)NC1CCN(c2ccccc2OC(F)F)C1` (centres undefined), the INHIBITION was 29.8%. As to `O=C(NCCCN1CCOCC1)C(OC1CCCC1)c1ccccc1` (centres undefined), the INHIBITION is -12.1%. On to `CNC(=O)[C@@]12CCCN(c3ncccn3)[C@@H]1CN(C)C2`, for which the INHIBITION is -17.4%.

For `CC(C)COc1ccc(C2SCC(=O)Nc3c2c(=O)[nH]n3C(C)C)cc1` (centres undefined), the INHIBITION was determined as 52.4%.

Regarding `Cc1cccc(C)c1OCC(=O)NS(=O)(=O)c1c(C)noc1C`, the INHIBITION is given as -55.8%. In the case of `CC(=O)N1Cc2nccn2CC(CNC(=O)c2cccnc2)C1` (centres undefined), the INHIBITION is given as -48.4%. Turning to `Cc1cc(C2CCCN2Cc2nc3c(cnn3C)c(=O)[nH]2)on1` (centres undefined), the INHIBITION was found to be 27.6%. On to `CCn1c(CNC(=O)Nc2nc(C)c(C)o2)nc2ccccc21`, for which the INHIBITION was 44.8%.

As to `Cc1noc(CCNC(=O)NCc2ccc(OC3CCCC3)cc2)n1`, the INHIBITION was determined as -33.4%.

With `CCC1=N[C@@]2(CC[C@@H]3CN(Cc4ccccc4C)C[C@@H]32)C(=O)N1`, the INHIBITION is on record as 37.8%.

As to `Fc1cccc(Cc2cncc(C3CCCN3C3CCOCC3)n2)c1` (centres undefined), the INHIBITION worked out at 41.1%. With `COC(=O)N1CC(C)=C(C)CN1C(=O)Nc1cccc(Cl)c1`, the INHIBITION was found to be -28.6%. Next, `O=C(CS(=O)(=O)Cc1cc(Cl)c2c(c1)OCCCO2)NCC1CC1`: 60.5%. Turning to `O=C(c1cncc2ccccc12)N1CCC[C@@H]1CO`, the INHIBITION came out at -10.6%. With `N#Cc1ccc(N2CCC3(CC2)CC(N2CCOCC2)CO3)cc1` (centres undefined), the INHIBITION turned out to be 73.2%. Turning to `CCc1nnc(C2Cc3ccccc3CN2Cc2cc(C)on2)o1` (centres undefined), the INHIBITION amounted to 68.1%. For the compound `CN1CCN(CC2CC2)C(=O)c2cnc(N3CCCC3)nc21`, the INHIBITION is 11%. Consider `Cn1cnc2c1C(COCc1ccccc1)N(Cc1cccnc1)CC2` (centres undefined), for which the INHIBITION is on record as 8.85%. As to `CN(C)S(=O)(=O)N1CCN(C(=O)c2cc(-c3ccc(Br)s3)n[nH]2)CC1`, the INHIBITION came to 11.2%. For the compound `CN(C)CCCNCCC(Cc1ccccc1)C1CCOC(C)(C)C1` (centres undefined), the INHIBITION worked out at 56.7%. Next, `CCOc1ccc(CN2CCC(c3nc(C)cc(C)n3)C2)cc1CO` (centres undefined): 44.05%; `Cn1nc(C2CCN(C(=O)Cc3ccsc3)CC2)c2cccnc21`: 28%. Take `COCC(=O)N1CCN(C(=O)Cc2cccs2)[C@H]2CS(=O)(=O)C[C@H]21`: the INHIBITION was -6.11%. Take `O=C(Nc1ccncc1)NC1CCN(c2ccccc2Cl)C1=O` (centres undefined): the INHIBITION turned out to be 50.8%. The result for `CCC(CC)N(C)S(=O)(=O)c1ccc(CCNC(C)=O)s1` reads -79.8%. For `CC(C)c1noc(CN2CCN(CCO)CC2)n1`, the INHIBITION was -10.875%. For the compound `Cc1cccc(OCCNC(=O)Cn2ccc(C)cc2=O)c1`, the INHIBITION was 28.7%. The result for `CCCN1C[C@@H]2CC[C@H]1CN(C(=O)c1ccc(N(C)CCO)cc1)C2` reads 43.9%. The result for `CCOc1nnc(CN2CCC(c3cc4ccccc4[nH]3)CC2)s1` reads -14.2%; that for `Cn1ncc2c(NCC3CCS(=O)(=O)C3)nc(-c3ccncc3)nc21` (centres undefined), 15.1%; that for `Cc1cc(CN2CC[C@H]3OCC[C@@]3(C(=O)N3CCOCC3)C2)no1`, 14.6%. Take `CN(C)C[C@]12COC[C@H]1CN(C(=O)Cc1ccc3c(c1)OCO3)C2`: the INHIBITION turned out to be 23.5%. Next, `CN1CCC(c2cccc(Cc3ccccc3)n2)CC1`: 82.7%.

For the compound `CN1CCN(C)c2cc(NC(=O)c3cc[nH]n3)ccc2C1`, the INHIBITION was determined as 43.1%. Regarding `CCc1nc(C)sc1CN1CC[C@@](O)(C2CCOCC2)[C@H](C)C1`, the INHIBITION is listed as -10.9%.

As for `O=C(CN1CCOC(CNc2cccnn2)C1)N1CCCCC1` (centres undefined), the INHIBITION is listed as -55.4%. Take `Cc1ccc(C(=O)N2CCCCC2CN(C)C)cc1` (centres undefined): the INHIBITION is given as 21.8%. Take `CCOc1ccc(C(=O)Nc2c(C)nc3cccc(C)n3c2=O)cc1`: the INHIBITION is listed as -14.7%.

Consider `Fc1cccc(CN2CCN(Cc3cscn3)CC2)c1`, for which the INHIBITION was found to be 36.7%. As to `CN1CCN(Cc2noc(CCc3nc(-c4ccccc4)no3)n2)CC1`, the INHIBITION was 74.4%. Take `CN(Cc1ccco1)C1CCC12CCN(C(=O)c1ccco1)CC2` (centres undefined): the INHIBITION is -77.5%. Regarding `N#CC1(NC(=O)c2cc(Cl)c3c(c2)OCCCO3)CCC1`, the INHIBITION is -14.2%. On to `Cc1nnc(N2CC[C@H]3C[C@H](C(=O)N4CCOCC4)O[C@H]3C2)s1`, for which the INHIBITION stood at 50%.
